Source: PubChem
Sm TGR block = blocks Schistosoma mansoni thioredoxin glutathione reductase; Q962Y6; purified TGR, DTNB reduction, TNB absorbance 405 nm; Potency, µM (doses to about 114 µM), usual class: inhibitors; actives 3% (n = 360,000); AID 485364; also: nearly all actives have a fitted effect of over 60% in size
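First, TGR (20 nM dispensed) and NADPH were mixed with compound. Second, a 15 min room-temperature incubation followed. Third, further NADPH and then DTNB were added to start the reaction. Finally, TNB absorbance was monitored kinetically.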
AmpC detergent = AmpC beta-lactamase inhibition with detergent present; P00811; AmpC hydrolysis of nitrocefin, absorbance 480 nm, 0.01% Triton; Potency, µM (series often up to 114 µM), actives largely listed as inhibitors; actives 0.041% (n = 370,000); also: nearly all actives have a fitted effect of over 25% in size
Target sequence (P00811 whole entry, looked up): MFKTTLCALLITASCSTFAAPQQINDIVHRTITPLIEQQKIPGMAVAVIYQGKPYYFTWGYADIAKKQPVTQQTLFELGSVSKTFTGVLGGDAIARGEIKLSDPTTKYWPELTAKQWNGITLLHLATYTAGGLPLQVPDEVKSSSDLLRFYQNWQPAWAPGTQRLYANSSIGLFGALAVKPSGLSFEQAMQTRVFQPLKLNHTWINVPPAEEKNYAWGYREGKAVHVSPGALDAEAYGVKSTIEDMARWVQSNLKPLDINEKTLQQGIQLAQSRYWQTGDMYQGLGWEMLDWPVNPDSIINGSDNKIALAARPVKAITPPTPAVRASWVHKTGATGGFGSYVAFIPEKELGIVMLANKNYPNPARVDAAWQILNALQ
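20 mM phosphate pH 7.0 + 0.01% (detergent screen) or 0.0001% Triton X-100; 5.3 nM AmpC reagent; cpd preinc 15 min RT; nitrocefin (800 uM stock) to start; A480 q20 s × 4 min; Activity was normalised to no-enzyme and no-compound control wells.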
AmpC no deterg = inhibitors of E. coli AmpC beta-lactamase without detergent; AID 485341; AmpC nitrocefin hydrolysis, absorbance 480 nm, 0.0001% Triton; actives 0.52% (n = 330,000); Potency, µM (doses to about 57.1 µM), usual class: inhibitors; also: nearly all actives have a fitted effect of over 20% in size
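20 mM phosphate pH 7.0 + 0.01% (detergent screen) or 0.0001% Triton X-100; 5.3 nM AmpC reagent; cpd preinc 15 min RT; nitrocefin (800 uM stock) to start; A480 q20 s × 4 min; Activity was normalised to no-enzyme and no-compound control wells.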
Hits are given with their value; . = inactive; ? = inconclusive; / = not tested or not shown; [ ] = another dose, or the depositor's remark. An excerpt weighted towards active compounds, which were near 3.3% of everything screened. Calls follow the shape of the dose curve; as a rule, active = well fitted curve in the direction sought with a large enough effect; inconclusive = small, poorly fitted or top-dose-only effect, or another doubt; inactive = no such curve, though single readings can be large; an effect the other way counts as inactive or inconclusive.

SMILES	Sm TGR block	AmpC detergent	AmpC no deterg
O=C(c1ccc(Br)cc1)C1CCc2occc2C1=O (stereo not drawn)	56.2µM	.	.
COC(=O)NC(NS(=O)(=O)c1ccccc1)(C(=O)OC)C(F)(F)F (stereo not drawn)	.	.	.
FC(F)(F)c1cc(-c2ccco2)nc(NCc2ccco2)n1	?	.	.
O=C1Cc2ccccc2C(c2ccc(Br)cc2)N1 (stereo not drawn)	.	.	.
COc1ccccc1CNC(=O)CS(=O)Cc1nc(-c2ccccc2C)oc1C (stereo not drawn)	?	?	.
COc1cc2cc(CCCOC(=O)c3ccco3)oc(=O)c2cc1OC	50µM	.	.
COc1ccc(C2/C(=C(/O)c3ccc(C)cc3)C(=O)C(=O)N2CCCN2CCOCC2)cc1 (stereo not drawn)	45µM	?	.
Cc1c(Cl)cccc1NC(=O)CN1C(=O)c2ccccc2Sc2ncccc21	.	.	/
Cc1ccc(NC(=O)c2sc3nc4n(c(=O)c3c2C)CCCCC4)c(Br)c1	.	.	/
COc1cc(OC)c(OC)cc1CNCCc1ccc2c(c1)OCO2	39.8µM	?	.
COc1ccc(S(=O)(=O)N2CCN(Cc3cc(OC)c(O)c(OC)c3)CC2)cc1	3.55µM	.	.
CC(C)(C)NC(=O)CN1CCCN(C(=O)COc2ccc(Cl)c3ccccc23)CC1	.	.	.
CC(OC(=O)c1cccs1)C(=O)NC1CCCCC1C (stereo not drawn)	.	?	.
COC(=O)CCCC1=CC2=C(c3ccccc3)C(=O)C(C)(OC(=O)C3CCCC3)C(=O)C2=CN1CCc1c[nH]c2ccccc12 (stereo not drawn)	8.9µM	.	.
O=C(NC(=S)Nc1ccccc1)c1cccs1	7.9µM	.	.
Cc1ccc(-c2nc(CS(=O)(=O)CC(=O)Nc3cc(C)ccc3C)c(C)o2)cc1	.	.	/
CCOC(=O)c1cc(-c2ccc(C)o2)nn1CCC#N	18µM	.	.
N#Cc1c(SCC(=O)Nc2cccc(C(F)(F)F)c2)sc2c(O)cc(=O)[nH]c12	32µM	?	22µM
COCCNC(=O)CS(=O)Cc1nc(-c2ccc(OC)cc2)oc1C (stereo not drawn)	.	?	.
COc1ccc2c(c1)C1(Nc3ccccc3-c3nc4ccccc4n31)C(=O)N2 (stereo not drawn)	.	.	20µM
CCC1(C)Cc2c(sc3c2c2ncnn2c2nnc(SCC(=O)NCc4ccco4)n32)CO1 (stereo not drawn)	45µM	.	.
COC(=O)C1=CO[C@@H](C)[C@H]2CN3CCc4c([nH]c5ccccc45)[C@@H]3C[C@H]12	.	.	.
CCOC(=O)c1ccccc1NC(=O)c1cnc(N2CCOCC2)c2ccccc12	.	.	/
COc1ccc(NC(=O)c2cc3c(=O)n(Cc4ccco4)ccc3nc2C)cc1	.	?	/
Cc1cc(C)c(S(=O)(=O)N2CCC(n3c(C(F)(F)F)nc4cccnc43)CC2)c(C)c1	.	.	/
SMILES	Sm TGR block	AmpC detergent	AmpC no deterg
COc1cc2cc(C(=O)NCCc3ccccc3)[nH]c2cc1OC	89µM	?	.
COCCNC(=O)CS(=O)Cc1nc(-c2ccccc2C)oc1C (stereo not drawn)	39.8µM	.	.
CCOc1ccc(C(=O)NCCn2cc(SCC(=O)Nc3ccccc3)c3ccccc32)cc1	.	.	/
COc1cccc(N2CCN(C(=O)c3ccc(C)c(NC(=O)c4nsc5ccccc45)c3)CC2)c1	.	.	/
Cc1ccc(N2CCn3c2nc2c3c(=O)n(CCc3ccccc3)c(=O)n2C)cc1C	.	.	/
O=C(Nc1ccc(Cl)cc1)C1CCN(c2nc3ccccc3nc2C(F)(F)F)CC1	.	.	/
CCC1CCCCN1C(=O)CSc1nnc(-c2cccc(Cl)c2)o1 (stereo not drawn)	.	?	5.01µM
COc1ccc(Br)cc1Cn1nnc(C(=O)Nc2ccc(C)cc2C)c1N	.	.	/
O=C(NC(=S)NCc1ccccc1)c1cccc([N+](=O)[O-])c1	.	.	.
O=C1C(Cc2ccccc2)S/C(=N/N=C/c2ccco2)N1c1ccccc1 (stereo not drawn)	?	.	.
CC(NC(=O)c1ccc2c(c1)N(Cc1ccc(Cl)cc1)C(=O)c1ccccc1S2=O)c1ccccc1 (stereo not drawn)	.	.	/
CCOc1ccc(NC(=O)c2cc3c(C)nc4ccccc4c3o2)cc1	.	?	5µM
O=C(Nc1cc(NC(=O)c2ccccc2Cl)ccc1Cl)c1ccccc1	.	.	/
CCCN(CCC)c1cc(C)nc2nc(-c3ccc(Cl)cc3)nn12	.	.	/
CCOC(=O)c1cc(-c2ccc(OC)cc2)n(CCC(=O)Nc2cccc(C)c2C)c1C	?	.	/
CCn1c(=O)c2cc(C(=O)NC3CCC(C)CC3)sc2c2ccccc21 (stereo not drawn)	.	.	/
N#CC1(C#N)CC(C=O)=C(N)C1(C#N)CC(=O)C12CC3CC(CC(C3)C1)C2 (stereo not drawn)	40µM	.	16µM
CCC(=O)NC(c1cccs1)c1cc([N+](=O)[O-])c2cccnc2c1OC (stereo not drawn)	40µM	?	.
O=C(CSc1nc(=O)n(Cc2ccco2)c2c1CCC2)NCc1ccccc1Cl	.	.	/
CCn1cc(/C=C(\NC(=O)c2ccc(OC)c(OC)c2)C(=O)NCCCn2ccnc2)c2ccccc21	.	.	/
Cc1ccc(CNC(=O)CN2C(=O)C3(SCC(=O)N3c3cc(C)cc(C)c3)c3ccccc32)cc1 (stereo not drawn)	.	.	/
COc1cccc(-c2nnc(SCC(=O)N(C)C3CCCCC3)o2)c1	.	.	/
Cc1ccc(CNC(=O)CN(c2cc(C)cc(C)c2)S(=O)(=O)c2c(C)noc2C)cc1	.	.	/
CC(C)[n+]1ccn(C2=C([O-])c3ccccc3C(=O)/C2=N\S(=O)(=O)c2ccccc2)c1	45µM	.	.
Cc1cc2nc(-c3cccnc3SCC(=O)NCc3ccco3)[nH]c2cc1C	18µM	?	.
SMILES	Sm TGR block	AmpC detergent	AmpC no deterg
COc1cccc(C(=O)N/N=C/c2ccc(OC)c(COc3ccccc3C(N)=O)c2)c1	.	.	.
O=C(/C=C/c1ccc([N+](=O)[O-])s1)N1CCN(c2ccccc2)CC1	.	.	.
Cc1ccc2c(C)c(C(=O)N(Cc3ccc(N(C)C)cc3)Cc3ccco3)oc2c1C	.	.	/
CCC1CCCCN1S(=O)(=O)c1cc2c(cc1C)NC(=O)CO2 (stereo not drawn)	.	.	/
N#CC1=C(N)Oc2n[nH]c(-c3cccs3)c2C1c1ccco1 (stereo not drawn)	32µM	?	.
CC(=O)n1cc([C@@H]2C=C(C(=O)N3CCN(Cc4ccccc4)CC3)O[C@H](OCc3ccc(CO)cc3)C2)c2ccccc21	25.1µM	.	.
Cc1cc2n(n1)CCC(=O)N2Cc1ccc(C(=O)Nc2cccc(C(F)(F)F)c2)cc1	.	.	/
Cc1cccc(C(=O)Nc2cccc(C(=O)OCc3cc(=O)n4nc(C5CC5)sc4n3)c2)c1	.	.	/
O=C(/C=C/c1cccnc1)c1ccccc1O	20µM	.	.
